Among the data in ChEMBL document CHEMBL4513216, “Probing the Open Global Health Chemical Diversity Library for Multistage-Active Starting Points for Next-Generation Antimalarials” (ACS Infect Dis, 2020) are INHIBITION values, retold here.

In all, about 69,000 compounds went through this assay and about 8,600 (12%) showed an effect of 50% or more. This is one part of a sample in which strong results are shown more often than they occur.

The assay concerns Plasmodium berghei. As to the kind of experiment: Screen against P. berghei liver stage (PbLuc), transformed with Luciferase, at 10uM. The assay is classed as functional, HepG2. The conditions noted are these: tested at 10 uM.
Take `CCNC(c1ccc(C(C)C)cc1)c1cccnc1` (configuration not stated): the INHIBITION is 8.64%.
As for `CC(C)(C)C(=O)N1CCCC(c2ncncc2-c2ccncc2)C1` (configuration not stated), the figure is 49.6%.
Under `Cc1noc([C@@H](C)NCc2ccc(F)cc2)c1C(=O)O` stands -4.82%; under `O=C(C1CC(F)(F)C1)N1C[C@@H]2CN(CC3CCCC3)CCO[C@@H]2C1`, 20.6%; under `Cc1ccc(S(=O)(=O)N(CC(N)=O)CC(C)C)cc1C`, -14.2%.
As for `CCC1=N[C@@]2(CC[C@@H]3CN(Cc4ccccc4F)C[C@@H]32)C(=O)N1CC`, the figure is 13.5%.
On to `O=C(CCO)N1C[C@@H]2CC[C@H]1CN(C1Cc3ccccc3C1)C2`, for which the INHIBITION was determined as -43.5%.
As to `COCCC(=O)N1CCC2(CC1)CN(C(C)=O)Cc1ccccc1O2`, the INHIBITION was 14.805%.
Turning to `CNC(=O)C1(C)CN(Cc2cn(C)c3ccc(F)cc23)CCO1` (configuration not stated), the INHIBITION was 3.48%.
As for `COc1cccc(CN(C)CC2=Nc3ccccc3S(=O)(=O)N2)c1`, the figure is 69.7%; as for `Cc1nn(C)c2c(=O)n(C(C)C)c(NCC3CCCO3)nc12` (configuration not stated), 3.58%.
As for `CCn1cc(S(=O)(=O)N2CCN(S(=O)(=O)c3ccc(Br)s3)CC2)c(C)n1`, the figure is 24.2%.
As for `O=C(NCC(Cc1cccc(F)c1)N1CCCC1=O)c1ccc[nH]c1=O` (configuration not stated), the figure is 3.88%.
For the compound `Cc1noc(C)c1CN1CCO[C@H]2CN(Cc3nccn3C)C[C@H]21`, the INHIBITION came to 0.72%.
Under `O=C(NCCCNc1ccc(C(F)(F)F)cn1)c1ccc(F)cc1Br` stands 82.6%; under `O=S(=O)(c1cccs1)N1CC[C@H]2[C@H]1CCN2CC1CC1`, 2.58%.
Under `O=C(NCCn1nc(C2CCNC2)c2cccnc21)c1ccccn1` (configuration not stated) stands 3.91%.
As for `CS(=O)(=O)NCCCNc1ccc(C(F)(F)F)cc1C#N`, the figure is 72.6%; as for `CC(=O)N1CCn2c(-c3cccc(F)c3)cnc2C12CCNCC2`, 24.9%.
As for `CN(CCOc1ccc(F)cc1)S(=O)(=O)c1cnn(C)c1`, the INHIBITION stood at 21.2%.
As for `CCOc1ncnc2c1CCN(S(=O)(=O)CC)CC2`, the figure is 30.5%; as for `COc1cc(F)ccc1-c1cc(N)ccn1`, 49.6%.
Under `CN(C)Cc1cc(C2CCCCN2S(=O)(=O)c2cccc(Cl)c2)nn1C` (configuration not stated) stands 37.8%.
Regarding `Fc1cnc(N2CCn3c(CN4CCCC4)nnc3C2)nc1`, the INHIBITION stood at 57.9%.
As for `CCOCC(=O)N1CCc2nc(C)nc(NC(C)C)c2CC1`, the figure is 32.1%; as for `COc1cccc(CC(=O)N2CCCC2c2nc(C)c(F)c(O)n2)c1` (configuration not stated), 3.91%.
As for `Cc1cc(N2CCN(Cc3ccc(-c4cc[nH]n4)o3)CC2)cc(C)n1`, the figure is 52.4%; as for `O=C(NCCCO)Nc1cnc2cc(Cl)ccc2c1O`, 54.4%; as for `Cc1ccc(C)c(OCCN2CCC(N3CCNC3=O)CC2)c1`, 38.1%.
As to `Cc1ccccc1OCCCC(=O)NCC1CN(C)CCO1` (configuration not stated), the INHIBITION is given as 22.265%.
As for `CCN1CCCN(C(=O)c2cnc(OC(C)C)c(Cl)c2)CC1`, the figure is 60.1%; as for `Cc1cccc(CS(=O)(=O)c2nnc(N3CCOCC3)s2)c1`, 0%; as for `NC(=O)N1CCC2(CC1)CN(Cc1cccnc1)C(=O)CO2`, 2.4%.
As for `CCn1ncc2c(C(F)(F)F)cc(-c3cnn(C)c3)nc21`, the figure is 19.55%; as for `Cc1n[nH]c2c1C(c1ccc3c(c1)OCO3)SCC(=O)N2` (configuration not stated), 9.32%.
As for `CC(=O)N1CCO[C@@H]2CN(C(=O)NCc3cccnc3)CC[C@@H]2C1`, the figure is 12.1%; as for `Cc1nnsc1C(=O)N1CCCC(n2nnc3cc(F)ccc32)C1` (configuration not stated), 52%; as for `Cc1nn(C)c(N(C)C)c1CNC1CCCCNC1=O` (configuration not stated), 5.42%.
In the case of `CN(Cc1cccc(C(N)=O)c1)c1ncc(C(N)=O)cc1Cl`, the INHIBITION is 49.1%.
Under `CCCN1CCN(C(=O)c2cnn(-c3ccccc3F)c2)CC1` stands -39.9%.
With `CC(=O)N1CCC[C@H]1C(=O)NCCCN(C(C)C)S(C)(=O)=O`, the INHIBITION is reported as 25.4%.
As for `CCC(=O)Nc1nnc(CCOc2ccc(OC)cc2)s1`, the figure is 40%.
As for `Cn1cnnc1C1CCCN(C(=O)c2cc(Cl)cc(Cl)c2)C1` (configuration not stated), the figure is 11.6%; as for `CC(C)OCCCN(CC(=O)N1CCNCC1)C(=O)c1cccc(Cl)c1`, 25.9%.
As for `Cc1cccc2nc(C(=O)N3CCCC[C@]4(C)NC(=O)CC[C@H]34)cn12`, the figure is 22%; as for `Cn1cc(-n2cc3nc(N4CCOCC4)[nH]cc-3c2=O)cn1`, -38.7%.
With `O=C1C[C@H]2[C@@H](CCN2C(=O)Cc2cccs2)N1CC1CC1`, the INHIBITION worked out at -38.1%.
Turning to `CS(=O)(=O)NCc1nnc2n1CCN(Cc1ccncc1)C2`, the INHIBITION is 64.9%.
As for `CC(C)Oc1ncc(C(=O)N2CCC(CC(N)=O)CC2)cc1Cl`, the figure is 16.9%; as for `Cn1ccc(C(=O)N2CCN(c3nccs3)CC2)cc1=O`, 28.8%.
As for `NC(=O)Cn1nc(-c2ccccc2F)ccc1=O`, the figure is 15.4%.
For the compound `Cc1ccccc1-c1cncc(C2CCN(C(C)C)CC2)n1`, the INHIBITION was found to be 32.8%.
With `Cc1cccc(N2CCC(N3CCCC4(CN(C)C(=O)O4)C3)CC2)c1C` (configuration not stated), the INHIBITION is listed as 36.7%.
With `CC(C)CN(CC(O)c1ccc(F)cc1)C(=O)c1cc[nH]n1` (configuration not stated), the INHIBITION came out at 39.5%.
Under `COCCN1CC2(CCN(C(=O)c3ccno3)CC2)c2ccccc21` stands -14.7%; under `Cc1nnc(Nc2cccc(C3CCN(Cc4ncc[nH]4)CC3)n2)s1`, -12.9%; under `O=C(NCCc1csc(-c2ncccn2)n1)c1cnn2c1CCCC2`, -52.5%.
Under `Cc1nc(CN(C)c2nccc(C(F)(F)F)n2)cs1` stands 50.1%; under `CN1CC[C@]2(CN(C(=O)[C@H]3CCCO3)C[C@H]2c2ccccc2)C1=O`, 4.02%; under `O=C(CSc1nc2n[nH]cc2c(=O)n1-c1ccccc1)N1CCOCC1`, 13.9%.
As for `O=C(Nc1ccccc1)c1cccc(S(=O)(=O)NC[C@@H]2C[C@H](F)CN2)c1`, the figure is 60.2%.
For the compound `CS(=O)(=O)N1CCc2[nH]nc(Cc3cccs3)c2C1`, the INHIBITION stood at 0.472%.
Under `O=C(C1CCC2(CCN(c3ncccn3)CC2)CO1)N1CCCC1` (configuration not stated) stands -7.24%; under `CCNC(=O)CN(CC)C(=O)c1csc(Cc2ccccc2F)n1`, 32%.
As for `O=C(O)c1ccccc1-c1ccc(CN2CC(c3ccncn3)C2)o1`, the figure is 6.1%; as for `OC(CN(Cc1ccccc1)Cc1cccnc1)c1cccs1` (configuration not stated), 57.2%.
Regarding `CCOCCCC(=O)NS(=O)(=O)c1ccc(C)s1`, the INHIBITION amounted to 11.3%.
